Source: PubChem BioAssay AID2384 (Southern Research Specialized Biocontainment Screening …, 2010)
Out of some 2,300 compounds screened, about 1,100 (48%) were called active. No rule for the calls is given here. The set was probably picked from earlier hits. This is one part of the list. Entries with a potency or affinity are not part of this list.

Test: S. typhi counter-screen signal inhibition – fluorescence, 4 h, counter-screen for PhoP regulon inhibitor project, dose response (AID 2384)
Details: S. typhi GFP reporter counter-screen; series mostly up to 150 µM

Structure (SMILES) | inhibition
CCN(C1CCCCC1)S(=O)(=O)c1ccc(OC)c(C)c1 | inactive
Cc1cnc(C(=O)Nc2nnc(C)s2)cn1 | inactive
O=C(O)C1Cc2ccccc2CN1S(=O)(=O)c1ccc2ccccc2c1 (stereo not drawn) | inactive
CN1CCCN(S(=O)(=O)c2ccc3c(c2)OCCO3)CC1 | inactive
O=S(=O)(Nc1cccc(-c2cn3c(n2)SCC3)c1)c1ccc(F)cc1F | inactive
COc1ccc(NC(=O)N(CCc2ccccc2)Cc2cc3c(C)cc(C)cc3[nH]c2=O)cc1 | inactive
CCC(CC)C(=O)NCCc1cc2ccc(C)cc2[nH]c1=O | inactive
COc1ccc(Cl)cc1-c1n[nH]c(=S)o1 | inactive
CC1CC1C(=O)Nc1nc2ccc(S(C)(=O)=O)cc2s1 (stereo not drawn) | inactive
Cc1ccc(N2C(=O)[C@@H]3[C@H](C2=O)[C@H]2C=CC=NN2[C@@H]3C(=O)Nc2ccc(Cl)cc2)cc1 | inactive
COc1ccccc1CNC(=O)Cn1c(=O)oc2cc(S(=O)(=O)N3CCCC3)ccc21 | inactive
COc1cccc(NC(=O)COC(=O)Cc2ccccc2[N+](=O)[O-])c1 | inactive
Cc1ccc(NC(=O)c2sccc2C)cc1[N+](=O)[O-] | inactive
O=C(N/N=C/c1cccc(OCc2ccccc2)c1)c1cccs1 | inactive
O=C(Nc1ccc(Cl)cc1)c1cccs1 | inactive
Cc1ccc(NC2OC(CO)C(O)C(O)C2O)cc1 (stereo not drawn) | inactive
O=C1CC(NC(=O)C(F)(F)F)=NN1c1ccccc1 | inactive
Cc1nc2ccc(NC(=O)C(F)(F)F)cc2o1 | inactive
NS(=O)(=O)c1cc2c(cc1Cl)NC(Cc1ccccc1)NS2(=O)=O (stereo not drawn) | inactive
CCOc1cc(S(=O)(=O)N2CCN(CC)CC2)ccc1Cl | inactive
CCOC(=O)C1CCN(C(=O)CCc2nc3ccccc3[nH]2)CC1 | inactive
c1ccc2cc(CSCc3nc4ccccc4[nH]3)ccc2c1 | inactive
C#CCOCCOCCOCCNc1nc(N2CCN(C(=O)CCCCCCCCCCNC(=O)[C@H]([C@@H](C)CC)n3cc(CCCCN=C(N)N)nn3)CC2)nc(N2CCN(C(=O)CCCCCCCCCCNC(=O)[C@@H]([C@H](C)O)n3cc(C)nn3)CC2)n1 | inactive
C#CCOCCOCCOCCNc1nc(N2CCN(C(=O)CCCCCCCCCCNC(=O)[C@@H](CCSC)n3cc(CCO)nn3)CC2)nc(N2CCN(C(=O)CCCCCCCCCCNC(=O)[C@H]([C@@H](C)CC)n3cc(CCCCCN)nn3)CC2)n1 | inactive
c1cc2c(cc1Oc1nc(N3CCOCC3)nc(N3CCOCC3)n1)OCO2 | inactive
COc1cc(CNC(=O)CCC(=O)N2C[C@H]3C[C@H](C2)c2cccc(=O)n2C3)cc(OC)c1OC | inactive
CC1(C)Cc2c(sc(NC(=O)COc3ccc(Cl)cc3)c2C(N)=O)C(C)(C)N1 | inactive
CCC(=O)N(Cc1cc2cc(OC)ccc2[nH]c1=O)c1ccc(C)cc1C | inactive
